Assay results taken from PubChem BioAssay (EPA / NIEHS).
“And” between values parts separate entries of the source, which are not always exact repeats. Identical values can stand only once. Inconclusive results are not listed. The source holds several records for some structures; these can differ, active in one and inactive in another. The source made the active and inactive calls. The calls were made as follows, unless noted: active = hit-call score of the fitted dose curve at least 0.9, where 1 is the maximum; inactive = score below 0.9.

Experiments:
[1] = molecular target: Glucocorticoid receptor (Homo sapiens) (UniProt P04150); test: ATG_GR_TRANS: Attagene TRANS-FACTORIAL HepG2 Assay for human Glucocorticoid Receptor (GR) (AID 2282978; active = hit-call score of the fitted dose curve at least 0.9, where 1 is the maximum;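 also: activators score as hits since higher reporter transcript over DMSO is fitted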); conditions: HepG2 Attagene TRANS GR reporter, mRNA transcription
Sequence of Glucocorticoid receptor (Homo sapiens) (P04150 whole entry, looked up, the tested form may be a part): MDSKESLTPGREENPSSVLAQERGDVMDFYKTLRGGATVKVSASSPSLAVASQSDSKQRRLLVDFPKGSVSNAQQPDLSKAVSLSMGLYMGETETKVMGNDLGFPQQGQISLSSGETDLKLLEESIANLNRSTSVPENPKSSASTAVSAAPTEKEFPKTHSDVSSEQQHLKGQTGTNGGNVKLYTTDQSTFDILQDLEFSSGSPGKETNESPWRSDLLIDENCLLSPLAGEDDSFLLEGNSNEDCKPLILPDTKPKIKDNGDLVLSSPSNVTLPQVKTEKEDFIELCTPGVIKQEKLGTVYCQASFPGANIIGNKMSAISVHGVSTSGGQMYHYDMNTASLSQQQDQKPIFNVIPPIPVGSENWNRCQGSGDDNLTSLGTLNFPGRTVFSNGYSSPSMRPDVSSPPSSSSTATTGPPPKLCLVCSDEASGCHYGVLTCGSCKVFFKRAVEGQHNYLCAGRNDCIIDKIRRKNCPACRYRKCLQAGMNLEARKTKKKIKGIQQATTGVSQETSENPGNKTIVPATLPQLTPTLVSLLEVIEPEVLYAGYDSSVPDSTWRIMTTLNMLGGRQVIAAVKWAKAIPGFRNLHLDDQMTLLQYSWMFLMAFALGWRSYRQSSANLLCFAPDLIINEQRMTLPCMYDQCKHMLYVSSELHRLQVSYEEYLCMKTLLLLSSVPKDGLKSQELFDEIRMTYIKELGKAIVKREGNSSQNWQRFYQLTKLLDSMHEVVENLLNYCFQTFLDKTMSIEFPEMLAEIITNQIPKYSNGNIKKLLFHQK
In short: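 Exogenous NR-GAL4 fusion activity was assessed through induced GAL4-UAS reporter transcripts in transfected human HepG2 cells, quantified after 24 h by RT-PCR and fluorescent capillary electrophoresis with DMSO as baseline.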

[2] = molecular target: Oxysterols receptor LXR-alpha (Homo sapiens) (UniProt Q13133); test: ATG_LXRa_TRANS: Attagene TRANS-FACTORIAL HepG2 Assay for human Liver X Receptor alpha (LXRa) (AID 2282980; active = hit-call score of the fitted dose curve at least 0.9, where 1 is the maximum); conditions: HepG2 Attagene TRANS reporter, LXRa transactivation
Sequence of Oxysterols receptor LXR-alpha (Homo sapiens) (Q13133 whole entry, looked up, the tested form may be a part): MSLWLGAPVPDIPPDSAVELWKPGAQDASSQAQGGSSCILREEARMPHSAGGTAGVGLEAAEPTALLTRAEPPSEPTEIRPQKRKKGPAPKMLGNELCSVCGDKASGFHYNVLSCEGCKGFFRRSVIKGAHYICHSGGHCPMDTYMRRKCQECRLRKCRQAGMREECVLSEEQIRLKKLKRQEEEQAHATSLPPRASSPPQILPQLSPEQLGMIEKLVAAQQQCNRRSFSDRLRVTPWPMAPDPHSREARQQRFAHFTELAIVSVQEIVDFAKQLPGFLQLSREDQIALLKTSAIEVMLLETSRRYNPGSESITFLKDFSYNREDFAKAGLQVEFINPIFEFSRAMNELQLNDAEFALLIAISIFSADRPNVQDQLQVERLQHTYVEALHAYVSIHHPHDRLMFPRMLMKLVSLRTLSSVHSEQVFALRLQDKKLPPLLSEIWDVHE
In short: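 HepG2 cells transiently transfected with GAL4-UAS reporter units for chimeric NR-Gal4 proteins, exposed to chemicals for 24 h. Reporter mRNA quantified by RT-PCR and capillary electrophoresis; gain of signal fitted relative to DMSO.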

[3] = ATG_M_06_TRANS: Attagene TRANS-FACTORIAL HepG2 Assay for M06 Transcription Factor (Internal Marker) (AID 2282983; active = hit-call score of the fitted dose curve at least 0.9, where 1 is the maximum;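 also: reporter transcript level by RT-PCR then capillary electrophoresis fluorescence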); conditions: HepG2 Attagene TRANS M06 internal marker reporter
In short: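 HepG2 cells transiently transfected with GAL4-UAS multiple reporter units, dosed 24 h. Reporter RNA reverse-transcribed, PCR-amplified, 6-FAM-labeled, HpaI-digested and quantified by capillary electrophoresis; this internal-marker signal fitted upward relative to DMSO.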

[4] = ATG_M_32_TRANS: Attagene TRANS-FACTORIAL HepG2 Assay for M32 Transcription Factor (Internal Marker) (AID 2282984; active = hit-call score of the fitted dose curve at least 0.9, where 1 is the maximum;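 also: transcript level of a background control reporter unit measured by RT-PCR and capillary electrophoresis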); conditions: HepG2 Attagene TRANS M32 internal marker reporter
In short: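 HepG2 cells transiently transfected with multiple GAL4-UAS reporter transcription units, dosed for 24 hours; reporter mRNA quantified by RT-PCR, 6-FAM primer extension, HpaI digestion and capillary electrophoresis. Gain-of-signal fitted versus DMSO baseline; internal background-control marker.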

[5] = molecular target: Nuclear receptor subfamily 4 group A member 2 (Homo sapiens) (UniProt P43354); test: ATG_NURR1_TRANS: Attagene TRANS-FACTORIAL HepG2 Assay for human Nuclear Receptor Related Protein 1 (NURR1) (AID 2282985; active = hit-call score of the fitted dose curve at least 0.9, where 1 is the maximum); conditions: HepG2 Attagene TRANS reporter, mRNA readout
Sequence of Nuclear receptor subfamily 4 group A member 2 (Homo sapiens) (P43354 whole entry, looked up, the tested form may be a part): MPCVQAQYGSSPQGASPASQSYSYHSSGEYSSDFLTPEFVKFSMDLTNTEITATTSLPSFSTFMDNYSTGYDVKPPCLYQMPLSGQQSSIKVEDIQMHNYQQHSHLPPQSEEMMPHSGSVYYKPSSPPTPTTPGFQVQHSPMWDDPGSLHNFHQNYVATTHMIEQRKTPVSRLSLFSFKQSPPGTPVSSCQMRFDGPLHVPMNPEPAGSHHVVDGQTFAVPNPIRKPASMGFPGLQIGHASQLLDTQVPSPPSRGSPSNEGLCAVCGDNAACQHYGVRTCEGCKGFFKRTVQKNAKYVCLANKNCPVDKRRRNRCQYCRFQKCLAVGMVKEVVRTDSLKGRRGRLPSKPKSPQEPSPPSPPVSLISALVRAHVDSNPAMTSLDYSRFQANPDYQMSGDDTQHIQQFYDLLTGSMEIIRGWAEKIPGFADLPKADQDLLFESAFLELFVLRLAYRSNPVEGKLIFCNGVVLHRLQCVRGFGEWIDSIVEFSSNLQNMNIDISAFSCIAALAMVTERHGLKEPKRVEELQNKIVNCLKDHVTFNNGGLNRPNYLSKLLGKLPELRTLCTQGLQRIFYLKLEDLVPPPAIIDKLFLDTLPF
In short: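 HepG2 cells transiently transfected with GAL4-UAS reporter units and chimeric NR-Gal4 constructs; chemical exposure 24 h. Reporter mRNA quantified by RT-PCR, fluorescent labelling and capillary electrophoresis; gain of signal fitted relative to DMSO baseline.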

[6] = molecular target: Transcriptional activator Myb (Homo sapiens) (UniProt P10242); test: ATG_Myb_CIS: Attagene CIS-FACTORIAL HepG2 Assay for human Myeloblastosis (Myb) Proto-Oncogene Transcription Factor (AID 2282986); conditions: HepG2 Attagene CIS-FACTORIAL Myb reporter transcription; actives raise or lower the signal
Sequence of Transcriptional activator Myb (Homo sapiens) (P10242 whole entry, looked up): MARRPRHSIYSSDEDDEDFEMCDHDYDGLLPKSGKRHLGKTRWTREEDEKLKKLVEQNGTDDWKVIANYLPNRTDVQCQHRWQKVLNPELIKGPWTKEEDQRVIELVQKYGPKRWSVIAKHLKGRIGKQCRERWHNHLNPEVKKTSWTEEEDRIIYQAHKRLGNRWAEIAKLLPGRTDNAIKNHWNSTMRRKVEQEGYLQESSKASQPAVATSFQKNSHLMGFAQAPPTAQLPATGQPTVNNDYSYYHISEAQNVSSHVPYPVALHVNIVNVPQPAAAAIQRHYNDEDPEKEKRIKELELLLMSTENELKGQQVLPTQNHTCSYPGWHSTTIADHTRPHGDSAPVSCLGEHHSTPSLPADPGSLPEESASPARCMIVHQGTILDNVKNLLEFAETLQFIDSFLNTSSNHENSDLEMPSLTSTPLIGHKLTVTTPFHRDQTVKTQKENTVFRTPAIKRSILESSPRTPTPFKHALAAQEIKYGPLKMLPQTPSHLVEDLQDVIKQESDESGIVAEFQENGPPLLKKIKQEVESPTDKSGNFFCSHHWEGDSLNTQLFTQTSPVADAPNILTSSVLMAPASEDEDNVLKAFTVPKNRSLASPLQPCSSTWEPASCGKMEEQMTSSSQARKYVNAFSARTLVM
In short: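 In this HepG2 transient-transfection format, cis-regulated reporter mRNA is quantified 24 h post-dosing by RT-PCR with capillary electrophoresis, fitted bidirectionally to DMSO baseline.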

[7] = molecular target: Nuclear respiratory factor 1 (Homo sapiens) (UniProt Q16656); test: ATG_NRF1_CIS: Attagene CIS-FACTORIAL HepG2 Assay for human Nuclear Respiratory Factor 1 (NRF1) Orphan Gene (AID 2282987); conditions: HepG2 NRF1 cis-element reporter, Attagene multiplex; actives raise or lower the signal
Sequence of Nuclear respiratory factor 1 (Homo sapiens) (Q16656 whole entry, looked up): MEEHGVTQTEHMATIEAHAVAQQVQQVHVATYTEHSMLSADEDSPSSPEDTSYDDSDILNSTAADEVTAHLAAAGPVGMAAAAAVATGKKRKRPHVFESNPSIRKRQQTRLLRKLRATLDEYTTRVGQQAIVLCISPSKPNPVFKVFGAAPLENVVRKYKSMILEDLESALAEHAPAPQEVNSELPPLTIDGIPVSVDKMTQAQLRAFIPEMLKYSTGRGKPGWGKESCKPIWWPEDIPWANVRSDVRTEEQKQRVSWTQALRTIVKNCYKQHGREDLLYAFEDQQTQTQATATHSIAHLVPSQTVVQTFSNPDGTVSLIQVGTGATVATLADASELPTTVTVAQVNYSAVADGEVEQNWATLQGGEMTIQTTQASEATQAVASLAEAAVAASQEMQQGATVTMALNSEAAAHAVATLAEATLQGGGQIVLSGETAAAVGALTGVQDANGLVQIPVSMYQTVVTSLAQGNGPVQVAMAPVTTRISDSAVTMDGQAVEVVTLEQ
In short: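 Using DMSO as baseline, gain- or loss-of-signal was fitted for reporter mRNA levels in HepG2 cells transiently transfected with cis-regulated reporter units. Samples were taken 24 h after dosing and read by RT-PCR with capillary electrophoresis.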

[8] = ATG_NFI_CIS: Attagene CIS-FACTORIAL HepG2 Assay for human Nuclear Factor I (NFI) (AID 2282989); conditions: HepG2 cis-regulatory reporter, NFI response element transcription; actives raise or lower the signal
In short: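 HepG2, transient MRTU, 24 h exposure; RNA→cDNA→PCR→FAM label→HpaI→CE fluorescence. Bidirectional fit, DMSO = baseline.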

[9] = molecular target: Myc proto-oncogene protein (Homo sapiens) (UniProt P01106); test: ATG_Myc_CIS: Attagene CIS-FACTORIAL HepG2 Assay for human Myelocytomatosis (Myc) Proto-Oncogene Transcription Factor (AID 2282990); conditions: HepG2, Attagene cis-reporter transcription factor activity; actives raise or lower the signal
Sequence of Myc proto-oncogene protein (Homo sapiens) (P01106 whole entry, looked up): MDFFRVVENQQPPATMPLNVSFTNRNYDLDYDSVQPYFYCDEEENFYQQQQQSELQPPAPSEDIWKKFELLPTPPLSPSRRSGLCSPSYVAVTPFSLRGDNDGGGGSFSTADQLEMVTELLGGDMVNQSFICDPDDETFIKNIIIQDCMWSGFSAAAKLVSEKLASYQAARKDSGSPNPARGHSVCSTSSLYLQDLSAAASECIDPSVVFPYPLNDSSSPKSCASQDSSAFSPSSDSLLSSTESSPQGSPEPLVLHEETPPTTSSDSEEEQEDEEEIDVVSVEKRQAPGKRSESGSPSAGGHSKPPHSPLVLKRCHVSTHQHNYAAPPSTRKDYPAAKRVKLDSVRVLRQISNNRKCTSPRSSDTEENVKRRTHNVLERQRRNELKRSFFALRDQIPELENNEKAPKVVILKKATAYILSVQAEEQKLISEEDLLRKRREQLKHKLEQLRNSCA
In short: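 DMSO-normalised, bidirectionally fitted reporter mRNA signal. HepG2 cells transfected with cis reporter constructs, treated 24 h; transcripts detected by RT-PCR, 6-FAM primer extension and CE.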

[10] = ATG_NF_kB_CIS: Attagene CIS-FACTORIAL HepG2 Assay for human Nuclear Factor Kappa B (NF-kB) (AID 2282991); conditions: HepG2 Attagene cis-factorial NF-kB reporter mRNA; actives raise or lower the signal
In short: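 Endpoint from a 52-component multiplexed HepG2 reporter panel: cis-regulated transcription units transiently transfected, 24 h dosing, reporter mRNA quantified by RT-PCR and capillary electrophoresis, scored as increase or decrease against DMSO.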

[11] = ATG_NRF2_ARE_CIS: Attagene CIS-FACTORIAL HepG2 Assay for human Nuclear Factor Erythroid 2 Related Factor 2 (NFR2) response to Antioxidant Response Elements (ARE) (AID 2282992); conditions: HepG2 Attagene ARE/NRF2 reporter, transcription factor activity; actives raise or lower the signal;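 as to AC50: reporter mRNA level measured by RT-PCR and capillary electrophoresis fluorescence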
In short: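 Multiplexed reporter mRNA profiling in HepG2 after a 24 h chemical exposure. Curves fitted in both directions relative to DMSO negative control.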

[12] = ATG_Oct_MLP_CIS: Attagene CIS-FACTORIAL HepG2 Assay for human Octamer-Binding Transcription Factor (Oct) (AID 2282993); conditions: HepG2 Attagene cis-factorial Oct reporter, mRNA; actives raise or lower the signal
In short: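 Multiplexed cis-reporter assay in human liver HepG2 cells, 24 h incubation. Reporter RNA amplified and labelled, then resolved by capillary electrophoresis; DMSO serves as negative control and baseline.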

[13] = molecular target: Cellular tumor antigen p53 (Homo sapiens) (UniProt P04637); test: ATG_p53_CIS: Attagene CIS-FACTORIAL HepG2 Assay for human p53 Transcription Factor (AID 2282994); conditions: HepG2 p53 cis-element reporter, Attagene mRNA; actives raise or lower the signal
Sequence of Cellular tumor antigen p53 (Homo sapiens) (P04637 whole entry, looked up): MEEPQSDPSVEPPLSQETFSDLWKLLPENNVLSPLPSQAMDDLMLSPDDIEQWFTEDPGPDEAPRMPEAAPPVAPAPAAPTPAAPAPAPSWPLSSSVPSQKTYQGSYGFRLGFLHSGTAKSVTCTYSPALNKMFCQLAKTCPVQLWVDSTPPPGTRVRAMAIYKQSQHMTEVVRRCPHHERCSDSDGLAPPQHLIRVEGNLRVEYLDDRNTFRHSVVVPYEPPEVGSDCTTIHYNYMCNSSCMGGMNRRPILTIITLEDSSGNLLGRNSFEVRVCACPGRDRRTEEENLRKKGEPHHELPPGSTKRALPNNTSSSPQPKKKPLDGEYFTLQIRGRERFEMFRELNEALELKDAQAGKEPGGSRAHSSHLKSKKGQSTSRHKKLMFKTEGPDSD
In short: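 Multiplexed reporter mRNA assay in human HepG2 liver cells; cis-regulated units report endogenous factor activity. Values come from bidirectional curve fitting against DMSO negative control after 24 h treatment.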

[14] = BSK_3C_TissueFactor: BioMAP Diversity Plus: 3C Assay for Tissue Factor Biomarker Activity (AID 2282997); conditions: BioMAP 3C HUVEC, tissue factor biomarker readout; actives raise or lower the signal
In short: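 HUVEC were treated 24 h, then surface tissue factor measured by ELISA and fitted bidirectionally against DMSO. Parallel SRB total-protein staining assessed overt cytotoxicity at the same time point.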

[15] = BSK_3C_uPAR: BioMAP Diversity Plus: 3C Assay for Urokinase-type plasminogen activator receptor (uPAR) Biomarker Activity (AID 2282998); conditions: BioMAP 3C HUVEC, uPAR biomarker ELISA; actives raise or lower the signal
In short: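 Dose primary human umbilical vein endothelial cells, incubate 24 h, measure cell-surface uPAR by ELISA, then fit the signal in both directions against the DMSO negative control.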

[16] = BSK_3C_VCAM1: BioMAP Diversity Plus: 3C Assay for Vascular cell adhesion molecule 1 (VCAM1) Biomarker Activity (AID 2282999); conditions: BioMAP 3C HUVEC, VCAM1 ELISA, cytokine-stimulated; actives raise or lower the signal
In short: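 Human umbilical vein endothelial cells were dosed with compound for 24 h, after which cell-surface VCAM-1 was quantified by ELISA. Bidirectional curve fitting used DMSO as negative control and activity baseline.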

[17] = BSK_4H_Eotaxin3: BioMAP Diversity Plus: 4H Assay for Eotaxin 3 Biomarker Activity (AID 2283000); conditions: primary human endothelial cells (HUVEC); actives raise or lower the signal
In short: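 Eotaxin-3 (CCL26) levels were measured by ELISA in HUVEC primary cultures 24 h post-dosing. Gain or loss of signal was fitted in both directions, with DMSO serving as baseline and negative control.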

[18] = molecular target: Oxysterols receptor LXR-beta (Homo sapiens) (UniProt P55055); test: ATG_LXRb_TRANS: Attagene TRANS-FACTORIAL HepG2 Assay for human Liver X Receptor beta (LXRb) (AID 2282981; active = hit-call score of the fitted dose curve at least 0.9, where 1 is the maximum); conditions: HepG2 Attagene TRANS GAL4-LXRb reporter, mRNA
Sequence of Oxysterols receptor LXR-beta (Homo sapiens) (P55055 whole entry, looked up, the tested form may be a part): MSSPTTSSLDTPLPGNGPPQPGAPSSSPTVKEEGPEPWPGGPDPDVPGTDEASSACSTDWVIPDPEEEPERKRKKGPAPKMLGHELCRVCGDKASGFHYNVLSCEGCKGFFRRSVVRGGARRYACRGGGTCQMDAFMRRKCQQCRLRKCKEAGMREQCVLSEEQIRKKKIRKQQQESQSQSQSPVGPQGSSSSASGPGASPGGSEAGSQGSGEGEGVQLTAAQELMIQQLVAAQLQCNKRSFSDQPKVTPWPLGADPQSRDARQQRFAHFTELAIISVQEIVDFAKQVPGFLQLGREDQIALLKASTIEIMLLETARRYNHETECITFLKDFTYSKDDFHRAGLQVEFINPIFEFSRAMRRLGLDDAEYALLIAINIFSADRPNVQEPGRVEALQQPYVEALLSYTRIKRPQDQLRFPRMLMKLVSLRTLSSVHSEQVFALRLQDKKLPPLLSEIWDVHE
In short: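 HepG2 cells transiently transfected with multiple reporter transcription units carrying chimeric NR-Gal4 proteins acting on GAL4-UAS reporters; compound exposure 24 h. Reporter mRNA quantified by RT-PCR, 6-FAM labelling, HpaI digestion and capillary electrophoresis; gain of signal versus DMSO.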

[19] = molecular target: Hepatocyte nuclear factor 4-alpha (Homo sapiens) (UniProt P41235); test: ATG_HNF4a_TRANS: Attagene TRANS-FACTORIAL HepG2 Assay for human Hepatocyte Nuclear Factor 4 alpha (HNF4a) (AID 2282982; active = hit-call score of the fitted dose curve at least 0.9, where 1 is the maximum); conditions: HepG2 HNF4a transactivation reporter, mRNA readout
Sequence of Hepatocyte nuclear factor 4-alpha (Homo sapiens) (P41235 whole entry, looked up, the tested form may be a part): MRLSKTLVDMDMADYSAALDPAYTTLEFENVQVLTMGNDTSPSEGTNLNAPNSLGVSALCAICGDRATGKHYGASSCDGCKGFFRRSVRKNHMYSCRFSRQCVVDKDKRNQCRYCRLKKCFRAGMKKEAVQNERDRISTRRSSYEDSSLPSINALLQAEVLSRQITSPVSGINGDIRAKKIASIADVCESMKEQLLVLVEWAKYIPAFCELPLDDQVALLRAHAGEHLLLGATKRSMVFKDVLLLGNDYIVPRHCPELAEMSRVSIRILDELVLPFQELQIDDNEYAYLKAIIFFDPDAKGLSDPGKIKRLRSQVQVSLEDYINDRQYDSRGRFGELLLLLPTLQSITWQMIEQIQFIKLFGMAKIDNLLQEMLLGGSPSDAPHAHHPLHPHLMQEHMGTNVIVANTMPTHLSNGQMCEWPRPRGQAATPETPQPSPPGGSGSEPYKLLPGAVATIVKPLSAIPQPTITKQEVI
In short: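 HepG2 cells transiently transfected with multiplexed GAL4-UAS reporter units responsive to chimeric NR-GAL4 proteins; compound exposure 24 h. Reporter mRNA quantified by RT-PCR, 6-FAM labelling, HpaI digestion and capillary electrophoresis; gain of signal versus DMSO baseline.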

Measured: AC50

CCCCC(CC)COC(=O)c1ccccc1O (centres undefined)
active: [14] 1.8 µM | [15] 17.9 µM | [17] 15.2 µM
not listed: [18] | [19]
inactive: all other assays above

O=C(c1ccc(O)cc1)c1ccc(O)cc1O
active: [11] 100 µM | [13] 100 µM | [15] 15.9 µM | [17] 13.9 µM and 20 µM
inactive: [1] | [2] | [4] | [5] | [7] | [8] | [9] | [10] | [12] | [14] | [15] | [16]

COCCOCCOCCOCCOC
not listed: [2] | [4] | [5] | [10] | [14] | [15] | [16] | [17]
inactive: all other assays above

C=CC(C)(CCC=C(C)C)OC(=O)C(C)C (centres undefined)
active: [11] 100 µM
inactive: [1] | [2] | [3] | [5] | [6] | [7] | [8] | [9] | [10] | [13]

CC(C)CC(O)Cc1ccccc1 (centres undefined)
inactive: [1] | [2] | [3] | [4] | [6] | [7] | [8] | [9]
active: [11] 41.9 µM
